Article PMC4336329 (PLoS ONE, 2015)
Hit rate of the full screen: of about 310,000 compounds, about 14,000 (4.5%) showed an effect of 50% or more. The effect is printed as a negative number. The full list was thinned out, with strong results kept by preference.

What follows are molecules tested against human ether-à-go-go-related gene (hERG) potassium channel (human, UniProt Q12809) (assay: primary screen, population patch clamp on CHO cells stably expressing hERG; higher = less effect of the substance).
Sequence of human ether-à-go-go-related gene (hERG) potassium channel (Q12809 whole entry, looked up): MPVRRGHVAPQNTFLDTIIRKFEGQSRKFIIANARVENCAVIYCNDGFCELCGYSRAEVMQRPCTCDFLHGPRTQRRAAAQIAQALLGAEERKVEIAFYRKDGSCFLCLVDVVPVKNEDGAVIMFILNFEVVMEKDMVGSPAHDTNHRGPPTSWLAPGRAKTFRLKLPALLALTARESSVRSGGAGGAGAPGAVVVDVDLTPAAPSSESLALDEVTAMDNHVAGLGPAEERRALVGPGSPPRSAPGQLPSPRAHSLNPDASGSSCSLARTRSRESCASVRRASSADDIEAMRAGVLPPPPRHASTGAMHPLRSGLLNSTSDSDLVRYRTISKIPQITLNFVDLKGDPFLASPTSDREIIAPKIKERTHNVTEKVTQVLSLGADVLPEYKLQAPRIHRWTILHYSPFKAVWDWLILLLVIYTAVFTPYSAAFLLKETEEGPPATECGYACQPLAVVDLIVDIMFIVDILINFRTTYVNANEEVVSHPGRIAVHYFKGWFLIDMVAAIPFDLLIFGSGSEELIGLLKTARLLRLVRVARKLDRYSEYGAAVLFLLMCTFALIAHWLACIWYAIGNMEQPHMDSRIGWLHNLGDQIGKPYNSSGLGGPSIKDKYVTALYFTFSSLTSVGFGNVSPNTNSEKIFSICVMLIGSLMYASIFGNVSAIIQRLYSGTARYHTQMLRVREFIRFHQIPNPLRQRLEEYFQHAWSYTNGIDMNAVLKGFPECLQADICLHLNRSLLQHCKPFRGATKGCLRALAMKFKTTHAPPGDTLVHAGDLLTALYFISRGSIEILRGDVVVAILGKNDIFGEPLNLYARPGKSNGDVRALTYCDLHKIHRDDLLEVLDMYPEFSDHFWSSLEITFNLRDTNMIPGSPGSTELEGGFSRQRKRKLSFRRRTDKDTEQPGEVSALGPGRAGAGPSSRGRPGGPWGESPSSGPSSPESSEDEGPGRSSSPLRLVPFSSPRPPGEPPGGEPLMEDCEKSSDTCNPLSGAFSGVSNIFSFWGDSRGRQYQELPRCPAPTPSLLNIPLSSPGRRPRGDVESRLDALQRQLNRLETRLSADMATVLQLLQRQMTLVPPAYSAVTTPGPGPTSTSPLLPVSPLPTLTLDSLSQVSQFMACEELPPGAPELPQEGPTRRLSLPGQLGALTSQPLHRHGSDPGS
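Also: peak tail current of the secondary pulse compared with the same well before compound.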

SMILES	hERG current change (%, negative = inhibition) at 10uM [%]
CN(C)CCOc1nc(-c2ccccc2)nc2c1oc1ccccc12	-44.7
COc1ccc2oc(=O)c(C(=O)N3c4ccccc4CC3C)cc2c1 (stereo not shown)	-21.6
CCOC(=O)N1CCN(c2nc(-c3ccccc3)c3ccccc3n2)CC1	5.1
Cc1cccc(C(=O)NCC(=O)N2CCC2)c1	2.59
CCCc1cc(-c2ccc3c(c2)COc2c4ccccc4nn2-3)on1	-21.4
OCC1(Cc2ccccc2C(F)(F)F)CCN(Cc2ccc3c(c2)CCO3)CC1	-28.7
COCCC(=O)N1CCCC(C(=O)c2ccc(Oc3ccccc3)cc2)C1 (stereo not shown)	-79.3
CC(Sc1nnc(C2CCCCC2)n1N)C(=O)NCc1ccc2c(c1)OCO2 (stereo not shown)	3.2
CN(Cc1cccnc1)Cc1cn[nH]c1-c1ccc(-c2ccccc2)cc1	-56.7
CCOC(=O)C1=C(O)/C(=C\c2ccc(O)c(OCC)c2)N=C1C	8.17
Cn1c(-c2ccccc2)cnc1NCc1cc2c(cc1[N+](=O)[O-])OCO2	-55
O=C1c2ccccc2C(=O)N1CCCCN(C(=O)c1cc([N+](=O)[O-])cc([N+](=O)[O-])c1)c1ccc(Cl)cc1	5.87
CCCCN(C(=O)c1ccc2c(c1)S(=O)(=O)N=C1CCCCCN12)c1c(N)n(CCCC)c(=O)[nH]c1=O	8.23
Cc1ccc(NC(=S)NC(=O)/C=C/c2ccco2)c(O)c1	2.91
CCC(=O)Nc1ccc(N2CCN(C(=O)c3ccccc3C)CC2)cc1	0.168
CCOc1ccc(NC(=O)CN(C)C(=O)c2ccc(C3SCCS3)cc2)cc1OCC	-0.427
CCCCN(C)C(=O)C1CCN(Cc2ccccn2)CC1.O=C(O)C(=O)O	-4.27
O=C1N(c2ccccc2)C[C@@H]2C[C@@H](c3cccs3)N3CCC[C@@]123	-11.5
N=C1C(c2ccc(Br)cc2)=C(O)C2CCc3ccccc3N12 (stereo not shown)	-30.5
Cc1cc(Cn2nc(C(=O)NCc3cccc(C(F)(F)F)c3)cc2-c2ccccc2)on1	-57
Cn1cnc2c1c(=O)n(Cc1c(Cl)cccc1Cl)c(=O)n2C	-3.36
O=C(NCc1cccs1)c1cc(S(=O)(=O)N2CCCCC2)ccc1Cl	5.07

SMILES	hERG current change (%, negative = inhibition) at 10uM [%]
Cc1cc(C)cc(N(C(=O)c2cc3ccccc3oc2=O)C2C=CS(=O)(=O)C2)c1 (stereo not shown)	-55.4
CN(CCc1cnn(C)c1)Cc1cn(C)nc1-c1ccc2c(c1)OCCO2	5.94
COc1ccc(-c2nc(CN3CCCC(C(=O)NC4CCCC4)C3)c(C)o2)cc1 (stereo not shown)	-64.4
CCCCN1CCN=C1N(C)C	12
Cc1nc2sccn2c(=O)c1S(=O)(=O)N1CCN(c2ccccc2)CC1	-11.2
Cc1cc(C(C)(C)C)c(OC(=O)[C@@H]2OC(c3ccccc3)=C[C@H]2c2ccccc2)c(C(C)(C)C)c1	7.58
O=C(O)c1cccc(OS(=O)(=O)c2cc(Br)ccc2Br)c1	-9.65
Cc1ccc(S(=O)(=O)N2CCN(S(=O)(=O)N3CCCCC3)CC2)c(C)c1	-6.97
Cc1ccccc1NCc1ccc([N+](=O)[O-])s1	-38.8
Cn1c(SCC(=O)Nc2ccccc2F)nc2c(c1=O)SCC2	-9.41
Cc1ccc(-c2nc(CS(=O)CC(=O)NC3CC3)c(C)o2)cc1 (stereo not shown)	6.39
CC(CCc1ccccc1)NCc1ccncc1 (stereo not shown)	-8.72
Cl.Oc1cccc(C(O)CNCc2ccc(OCc3ccc(Cl)cc3Cl)cc2)c1 (stereo not shown)	7.89
CN(CCc1cnn(C)c1)Cc1cn[nH]c1-c1ccc(-c2ccccc2)cc1	-66.6
CCCN(CCC)CCCNC(=O)CC(C(=O)N1CCc2ccccc21)n1ccnc1 (stereo not shown)	-0.225
CCNC(=O)CC1SC(=Nc2ccc(Cl)cc2)N(CC)C1=O (stereo not shown)	-0.837
CCN1CCN(c2nc3ccccn3c(=O)c2/C=C(\C#N)S(=O)(=O)c2ccccc2)CC1	-42.3
CCN1CCN(C(=O)/C(=C/c2cccs2)NC(=O)c2ccc(C)c(C)c2)CC1	-75.6
O=C(N/N=C/c1cccnc1)c1ccc(CN2c3cccc4cccc(c34)S2(=O)=O)cc1	5.22
O=C(CSc1nnc2ccc(-c3cccnc3)nn12)Nc1ccc(F)cc1F	-64.9
COCCn1nnnc1C(c1ccccc1)N1CCN(C(=O)c2ccco2)CC1.Cl (stereo not shown)	16.7
